From the OligoGym collection come the findings set out here.
Further: reference of the scale not given here.

The first experiment has as its target C20orf54. The experiment in a line: pooled miR-30 sensor sort-seq; sequence = guide strand. To be noted: shRNA.
The sequence TATCTCAGTGACATTGACGCAG registered a sensor-assay potency score (higher = more potent) of 0.229. Take TTTCTCCTCTAGATACCCCTGG: the sensor-assay potency score (higher = more potent) was 0.0398. Still for that read-out and setting: the same measure for TTCCCTTCTAACACCCTTGGGC: 0.125.

As to TTATCTGCTTGTCTTGTAGAAG, the sensor-assay potency score (higher = more potent) is -1.04.

Sequence TTACTCTCCAACTAGTGGGCTT yielded a sensor-assay potency score (higher = more potent) of -0.23.

Consider TTGACGTAACTGAGGCAGCCGC, for which the sensor-assay potency score (higher = more potent) was -1.38. Sequence TGAAGAGGTGCAGTCCACCAGG had a sensor-assay potency score (higher = more potent) of -0.698. Still for that read-out and setting: the value for TCAGTGACATTGACGCAGGTAG was -0.422.

In the next experiment the target is C21orf70. Described as above. To be noted: shRNA.
As for TTCTGCACCAAGGCGCTGGGGT, the sensor-assay potency score (higher = more potent) was -0.84. With TTCTTGGGCAAAACGGTCTTGG, the sensor-assay potency score (higher = more potent) is -0.889. Sequence TTGAGCCCCACAACCGACCAGA returned a sensor-assay potency score (higher = more potent) of -0.652. Sequence TTGGTGTTGATGAACGCCCAGT returned a sensor-assay potency score (higher = more potent) of -0.833. TTTTATGGCTTCGATTTTCTGC displayed a sensor-assay potency score (higher = more potent) of -0.59. For TTGCTCACGCCTCAGCTTCATT, the sensor-assay potency score (higher = more potent) is -1.27.

In the case of ATTTTCTGCAACCATTGCTCAC, the sensor-assay potency score (higher = more potent) is -1.16. The same measure, in the same setting: the same measure for TCTTCCAGCTGCATCTGCCGGG: -0.496; for TTTTCTGCAACCATTGCTCACG: -0.501; for TTCGATTTTCTGCAACCATTGC: -1.09. The sequence TTTATTGAGCCCCACAACCGAC yielded a sensor-assay potency score (higher = more potent) of -1.2.

TCCAGCTTCTGCACCAAGGCGC gave a sensor-assay potency score (higher = more potent) of -0.982.

The target in a further experiment is C2orf55. The experiment is described as above. To be noted: shRNA.
In turn, TTATCCTCTTTGTTTTGCCTGG registered a sensor-assay potency score (higher = more potent) of -0.575. TTTGTTTGCCACAATACACTGG showed a sensor-assay potency score (higher = more potent) of -0.196.

Take TTAGATTTTTTCTTTCCTGTGC: the sensor-assay potency score (higher = more potent) came out at 0.654. In turn, TTTGCCACAATACACTGGCAGT displayed a sensor-assay potency score (higher = more potent) of -1.43.

In turn, TTGATGATAAAATCAATCTTTA returned a sensor-assay potency score (higher = more potent) of -0.855. Still for that read-out and setting: the same measure for TTATTTTTGGAAACAGTCTATG: -0.924. In turn, TTTCTGGCAAGTTCCATCCAGG displayed a sensor-assay potency score (higher = more potent) of -0.596. ATTATTTTTGGAAACAGTCTAT displayed a sensor-assay potency score (higher = more potent) of -0.496. As for TTTTTGGAAACAGTCTATGAAT, the sensor-assay potency score (higher = more potent) is -1.5. For TTTCTTTCTGGCAAGTTCCATC, the sensor-assay potency score (higher = more potent) was -0.776. With TTGTTTGCCACAATACACTGGC, the sensor-assay potency score (higher = more potent) came to 0.782. Consider TTGAATTTAGATTTTTTCTTTC, for which the sensor-assay potency score (higher = more potent) was -0.493.

Another experiment deals with C2orf57. Described as above. To be noted: shRNA.
TTCTCCTCAGCAGACTTGGTGG: the sensor-assay potency score (higher = more potent) is -0.95. AACAACTGCACTCTTGTCTTTG yielded a sensor-assay potency score (higher = more potent) of -0.961. Turning to ATTTGTGACATCTTGTCTTTAC, the sensor-assay potency score (higher = more potent) is -1.19. On the same count and under the same terms, the value for TCTCTCAGGAACACTCGCCATT was -1.27. For the sequence TTGTCTTTGTCTCCAGATGTTG, the sensor-assay potency score (higher = more potent) is -1.39. For the sequence TAGACCTGCTGTCATCCACGTT, the sensor-assay potency score (higher = more potent) is -1.17. Same read-out and setting: the same measure for TGACATCTTGTCTTTACCCAGG: -0.635; for TTCTGGAACAACTGCACTCTTG: -1.11.
